This is an account of results in PubChem BioAssay.

Molecules are shown by their SMILES.

The test system of one assay is glycogen synthase kinase-3 (GSK3A per assay name; protocol says GSK3B). Description: GSK3 binders on small-molecule microarrays, primary screen, biochemical, small-molecule microarray, 635 nm fluorescence, GSK3A (AID 1103). Further: the record names both GSK3A and GSK3B. The settings on record: small-molecule microarray binding, fluorescence 635 nm; higher = more signal.
On to `CO[C@H]1O[C@H](CO)[C@@H](OC(=O)Nc2ccccc2-c2ccccc2)[C@H](OC(=O)Nc2ccc3c(c2)OCO3)[C@H]1OC(=O)Nc1ccc2c(c1)OCO2`, for which the composite z-score turned out to be 1.32.

The molecule `COC(=O)[C@@]1(Cc2ccc(F)cc2)[C@H]2c3cc(C(=O)N4CCCC4)n(CCN4CNCC4=O)c3C[C@H]2CN1C(=O)c1ccccc1` registered a composite z-score of 1.26.

Turning to `CN(C)CCCNC(=O)[C@@H]1c2ccccc2C(=O)N(Cc2ccccc2Cl)[C@H]1c1ccc(CO)cc1`, the composite z-score was determined as 0.333.

For the next assay, the target named is Epidermal growth factor receptor (Homo sapiens) (UniProt P00533). The assay is described as follows: EGFR binders on small-molecule microarrays, primary screen, biochemical, small-molecule microarray, 635 nm fluorescence (AID 1104).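 Further: score merges 667 nm emission intensity with spot signal to noise over triplicate slides.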 Particulars: EGFR binding, higher = more signal.
Sequence of Epidermal growth factor receptor (Homo sapiens) (P00533 whole entry, looked up): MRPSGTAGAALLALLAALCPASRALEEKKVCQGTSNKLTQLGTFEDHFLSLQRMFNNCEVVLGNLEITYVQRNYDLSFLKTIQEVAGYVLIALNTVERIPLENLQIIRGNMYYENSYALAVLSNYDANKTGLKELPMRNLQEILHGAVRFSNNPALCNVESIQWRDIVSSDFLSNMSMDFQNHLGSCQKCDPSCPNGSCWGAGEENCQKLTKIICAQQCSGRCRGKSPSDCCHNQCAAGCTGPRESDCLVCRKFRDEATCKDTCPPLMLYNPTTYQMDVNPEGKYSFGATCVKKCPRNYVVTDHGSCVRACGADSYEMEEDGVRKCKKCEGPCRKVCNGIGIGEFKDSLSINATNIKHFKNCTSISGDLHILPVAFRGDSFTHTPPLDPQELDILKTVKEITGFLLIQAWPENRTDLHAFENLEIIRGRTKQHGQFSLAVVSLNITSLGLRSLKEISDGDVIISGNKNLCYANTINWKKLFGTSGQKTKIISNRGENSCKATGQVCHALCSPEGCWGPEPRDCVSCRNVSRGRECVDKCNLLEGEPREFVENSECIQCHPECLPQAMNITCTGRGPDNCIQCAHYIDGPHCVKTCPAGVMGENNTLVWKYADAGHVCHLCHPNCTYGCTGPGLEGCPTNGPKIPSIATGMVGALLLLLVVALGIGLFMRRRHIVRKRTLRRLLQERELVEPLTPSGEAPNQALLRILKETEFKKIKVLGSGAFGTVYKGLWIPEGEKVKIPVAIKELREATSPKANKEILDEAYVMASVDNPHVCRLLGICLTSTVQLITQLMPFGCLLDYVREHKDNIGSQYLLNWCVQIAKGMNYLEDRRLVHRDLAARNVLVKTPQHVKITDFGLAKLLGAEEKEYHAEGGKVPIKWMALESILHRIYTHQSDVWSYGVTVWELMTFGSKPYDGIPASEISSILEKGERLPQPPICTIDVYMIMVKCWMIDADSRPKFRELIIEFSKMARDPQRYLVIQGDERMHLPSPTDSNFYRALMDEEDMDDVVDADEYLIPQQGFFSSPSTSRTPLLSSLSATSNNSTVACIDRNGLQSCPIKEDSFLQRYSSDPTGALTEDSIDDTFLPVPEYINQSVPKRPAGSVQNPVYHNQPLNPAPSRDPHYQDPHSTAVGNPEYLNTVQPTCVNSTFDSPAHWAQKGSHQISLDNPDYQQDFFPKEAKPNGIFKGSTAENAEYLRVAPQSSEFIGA
`COc1cc2c(cc1O)C(C)N(Cc1ccc([N+](=O)[O-])o1)CC2` (centres undefined) showed a composite z-score of -0.459.

For `COCCOC(=O)N1C(=O)[C@@]2(c3cc(C#Cc4ccc(OC)cc4)ccc31)[C@H](c1ccc(O)cc1)N1[C@H](c3ccccc3)[C@H](c3ccccc3)OC(=O)[C@H]1[C@@H]2C(=O)N1CCCCCCC1`, the composite z-score is -0.191.

`COc1ccc([Si](C)(C)[C@@H]2[C@@H](CC(=O)N(CCO)Cc3ccccc3)O[C@]3(C(=O)N(Cc4cccc(N5C(=O)c6cccc7cccc5c67)c4)c4ccccc43)[C@H]2C)cc1` displayed a composite z-score of 0.412.

`Cc1ccc(S[C@]2(C(=O)O)CC(=O)N(Cc3ccccc3Cl)[C@@H]2c2ccc(CO)cc2I)cc1` returned a composite z-score of 0.0365.

`COC(=O)C1=CC(CCCO)=CC(C2CC2)N(C)C=C1C(=O)OC` (centres undefined): the composite z-score was -0.0025.

As to `COCCOC(=O)N1C(=O)[C@@]2(c3cc(C#CCC(C(=O)OC)C(=O)OC)ccc31)[C@H](C(=O)N1CCc3cc(OC)c(OC)cc3C1)[C@H]1C(=O)O[C@H](c3ccccc3)[C@H](c3ccccc3)N1[C@@H]2c1ccc(OCCO)cc1`, the composite z-score stood at 0.936.
